# PubChem BioAssay (NCI)
# “And” between values parts separate entries of the source, which are not always exact repeats. Identical values can stand only once. About 83,000 compounds went through this panel and 20% of them were active in at least one assay; those are over-represented in the sample as a whole.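 Plates (96-well) were seeded with cells, treated with compound at one concentration, and incubated for 48 hours before percent growth was determined.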 The source made the active and inactive calls. Rule for the calls: active = growth percent below 10; inactive = the rest.
# Tested on: MDA-MB-468 breast
# Assay: NCI-60 one-dose screen, 48 h (100 = growth as untreated, 0 = no growth, -100 = all killed)
# Conditions: 10 µM unless noted
row,SMILES,growth
1,Fc1ccc(-c2nnc(-c3c(-c4ccc(F)cc4)nc4ncccn34)o2)cc1,88.7% (inactive)
2,CCOC1(OCC)OC(c2ccccc2)=C(C#N)C(/C=C\c2ccccc2)C1(OCC)OCC (stereo not given),56.7% (inactive)
3,O=C(Nc1ccccc1O)c1ccc(CNc2ccnc(C(F)(F)F)c2)cc1,90.7% (inactive)
4,COc1cc(OCc2cccc(-c3ccccc3)c2C)cc(OC)c1CN1CCCCC1C(=O)NCCOCCOCCN (stereo not given),30% (inactive)
5,CCN1CCN(Cc2ccc(NC(=O)Nc3cccc(-n4ccc5c(NC(=O)c6ccccc6)nccc54)c3)cc2C(F)(F)F)CC1,20.2% (inactive)
6,COCCCNc1nc(NC(=O)c2ccc(F)cc2C)cc(-c2cccnc2)n1,111% (inactive)
7,CCOC(=O)c1cnc2c(-c3ccc(Cl)c(Cl)c3)cnn2c1,85.4% (inactive)
8,Clc1ccc(-c2nnc(COc3ccc(C4=NNC(c5ccco5)C4)cc3)o2)cc1 (stereo not given),9.43% (active)
9,CCCCCCN1C=C/C(=C\C(=O)n2ccc3ccccc32)c2ccccc21,-12% (active)
10,NNC(=O)CSc1nc2scc(-c3ccccc3)c2c(=O)n1-c1ccccc1,102% (inactive)
11,O=C(CI)NC(=O)NC(=O)NCc1ccccc1,65.5% (inactive)
12,CC(=O)Oc1cc2cnc3c4cc(OC(C)=O)c(OC(C)=O)cc4ccc3c2cc1OC(C)=O,-7.77% (active)
13,Cc1c(Cl)cccc1C(=O)Nc1nc2c(s1)CN(C(=O)Nc1cccc(C(F)(F)F)c1)CC2,16.7% (inactive)
14,COc1ccc(-c2csc(NC(=O)CO[N+](=O)[O-])n2)cc1,113% (inactive)
15,c1ccc2c(NCCCN3CCOCC3)c3oc4ccccc4c3nc2c1,-53.6% (active)
16,C=C(C)[C@@H]1CC[C@]2(N=C=O)CC[C@]3(C)[C@H](CC[C@@H]4[C@@]5(C)Cc6c([nH]c7ccccc67)C(C)(C)[C@@H]5CC[C@]43C)[C@@H]12,92.5% (inactive)
17,OC(COc1ccccc1Cl)CN1CCN(c2cccc(Cl)c2)CC1 (stereo not given),103% (inactive)
18,CC(=O)Oc1ccc(OC(C)=O)c2ccccc12,-53.2% (active)
19,CCCCCCOc1ccc(/C=N/NC(N)=S)cc1,66.9% (inactive)
20,Cc1ccc(N)c(O)c1,78.7% (inactive)

row,SMILES,growth
1,COc1ccccc1NS(=O)(=O)c1cccc(C(=O)Nc2ccc(Br)cc2)c1,3.03% (active)
2,CCOC(=O)c1nn(C2CCCCO2)c2ccc(NS(=O)(=O)c3ccc(C)cc3)cc12 (stereo not given),105% (inactive)
3,O=C(O)c1cccc([N+](=O)[O-])c1,109% (inactive)
4,N#Cc1c(-c2ccc(Cl)cc2)csc1NC(=O)Nc1ccc(Cl)c(C(F)(F)F)c1,-9.61% (active)
5,COc1ccc(COc2ccc(/C=C3\C(=O)Nc4ccccc43)cc2OC)cc1,100% (inactive)
6,CCCCCCCC/C=C/CCCCCCCC1=NC(C)(C)CN1CC(C)O (stereo not given),46.7% (inactive)
7,COC1CC(OC(=O)c2ccc([N+](=O)[O-])cc2)C(COC(=O)c2ccc([N+](=O)[O-])cc2)O1 (stereo not given),93.6% (inactive)
8,COc1cc(NS(C)(=O)=O)ccc1Nc1c2ccccc2nc2ccccc12,-3.7% (active) and -17.8% (active)
9,Cc1cc(Cl)ccc1Nc1nc(C(F)(F)F)ccc1C(=O)NCC(=O)N/N=C/c1c(Cl)cccc1Cl,105% (inactive)
10,Cc1cc2c(-c3nc4ccccn4c3Nc3cccc4ccccc34)c(O)c(O)cc2c(O)c1-c1c(C)cc2c(-c3nc4ccccn4c3Nc3cccc4ccccc34)c(O)c(O)cc2c1O,17.4% (inactive)
11,N#Cc1cccc(NC(=O)c2oc3ccccc3c2-c2cnn(-c3ccccc3)c2)c1,66.6% [50 µM] (inactive)
12,C/C(=N\Nc1ccccc1)c1ccc(NC2=CC(=O)c3ccccc3C2=O)cc1,35.7% (inactive)
13,O=C1CCC(N2C(=O)c3ccc(NS(=O)(=O)c4ccccc4OC(F)(F)F)cc3C2=O)C(=O)N1 (stereo not given),10.1% (inactive)
14,CCCCCn1sc(=O)n(Cc2ccc(CNC(=O)OCc3ccc4cccc(O)c4n3)cc2)c1=O,-48.1% (active)
15,Oc1c(Cl)cc(Cl)c(Cl)c1CNCCNCc1c(O)c(Cl)cc(Cl)c1Cl,2.91% (active)
16,COc1cc(OC)cc(-c2n/c(=C\c3c(O)[nH]c4ccc(OC)cc34)cc3c2=Nc2ccccc2-3)c1,88.4% (inactive)
17,CC(=O)Nc1c(Br)cc2c(c1Br)Cc1cc(Br)ccc1-2,-35.2% (active)
18,Cc1cccc(N2CCN(C(=S)c3ccc4c(c3)OCO4)CC2)c1,-37.6% (active)
19,CCNCCCn1c2c(c3ccc(F)cc3c1=O)C(=O)c1cc(OC)cnc1-2,-75.7% (active)
20,CC(=O)c1ccc(NCC(=O)Nc2ccccn2)cc1,106% (inactive)
